Screening results deposited in PubChem by National Center for Advancing Translational Sciences (NCATS).
A selection: hits, their analogues and other compounds. The true share with any hit is near 7.1%.
ELG1 repair inh – blocks ELG1-dependent DNA repair in HEK293T cells; AID 504467; hit rate 2.3% among 330,000; Potency, µM (highest dose often 46.1 µM), hits mostly inhibitors; HEK293T ELG1-luciferase reporter, luminescence, 16 h; DNA damage induced by 5-fluorouridine; note: nearly all actives have a fitted effect of over 55% in size
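Reporter activity after DNA damage by 5-fluorouridine is monitored. Compound-treated cells incubate 16 hr at 37 °C, then ONE-Glo is added for 30 min before luminescence reading.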
SW480 rerep – DNA re-replication induction in SW480 cells | Potency, µM (titrated, usually from 46.1 µM), hits mostly activators | hit rate 1.8% among 340,000 | SW480 DNA re-replication, Hoechst DNA content imaging, 48 h; note: nearly all actives have a fitted effect of over 55% in size
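Per well, 250 cells were exposed to pinned compound for 48 hr. Nuclear DNA was visualised with Hoechst (40 min, 37 C) and total object intensity recorded by fluorescence scanning.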
MCF10A rerep – DNA re-replication induction in MCF 10a cells | MCF 10A DNA re-replication, Hoechst nuclear intensity, 48 h | Potency, µM (highest dose often 46.1 µM), usual class: activators | hit rate 2.9% among 350,000; note: nearly all actives have a fitted effect of over 50% in size
AT treatment – potential ataxia-telangiectasia treatments restoring KAP-1 phosphorylation | F2112 A-T fibroblasts, KAP-1 phosphorylation AlphaLISA; neocarzinostatin DNA damage 30 min before lysis | hit rate 0.19% among 320,000 | AID 485349 | Potency, µM (series often up to 57.5 µM), most hits filed as activators; note: nearly all actives have a fitted effect of over 45% in size
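hTERT-immortalized A-T patient fibroblasts (F2112), 500 cells/well in OPTI-MEM, 1% FBS, got compounds for 60 min, then NCS for 30 min at 37C. Lysates were then assayed for phospho-KAP-1 by AlphaLISA (anti-pKAP1 donor, anti-KAP1 acceptor beads), 6 hr at 25C.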
ELG1 genotoxic – induces genotoxicity in HEK293T cells with luciferase-tagged ELG1 | hit rate 1.3% among 330,000 | AID 504466 | Potency, µM (doses to about 46 µM), actives largely listed as activators | HEK293T ELG1-luciferase reporter, luminescence, 16 h; note: nearly all actives have a fitted effect of over 60% in size
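Quantitative HTS format in 1536-well plates. HEK293T ELG1-luciferase reporter cells receive test compound and are incubated 16 hr at 37 °C, 5% CO2; ONE-Glo added, 30 min room temperature, then luminescence read.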
p53 reactivator – restores transcriptional activity of mutant p53 | H1299 p53-A138V BP100-luciferase reporter, luminescence, 24 h | Potency, µM (highest dose often 92.2 µM), actives largely listed as activators | hit rate 0.063% among 320,000 | AID 504706; note: nearly all actives have a fitted effect of over 45% in size
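p53-null H1299 cells stably carrying temperature-sensitive p53-A138V and a BP100-luciferase reporter were pinned with compounds (4-point, 1:5 series) and held 24 hrs at 37 deg C. Luminescence was read 10 min after detection reagent.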
Large screens that a line does not name were inactive. Calls come from the whole dose curve; as a rule, active = well fitted curve in the direction sought with a large enough effect; inconclusive = small, poorly fitted or top-dose-only effect, or another doubt; inactive = no such curve, though single readings can be large; an effect the other way counts as inactive or inconclusive.

COC(=O)Nc1nc2c(s1)CCCC2	ELG1 repair inh inconclusive, ELG1 genotoxic inconclusive, p53 reactivator inconclusive
O=c1cc(C(F)(F)F)[nH]c2c(OC(F)(F)F)cccc12	ELG1 repair inh inconclusive, SW480 rerep inconclusive, MCF10A rerep inconclusive
Cc1ccc(C)c(NC(=O)NNC(=O)c2cc3ccccc3cc2O)c1	MCF10A rerep 15µM
COc1ccc(/C=C/c2c(-c3cccc(C)c3)oc3ccc(N4CCOCC4)cc23)cc1	MCF10A rerep 9.2µM (no result: ELG1 repair inh, AT treatment, ELG1 genotoxic, p53 reactivator)
COc1ccc(S(=O)(=O)N(C)CC(=O)NCc2ccco2)cc1OC	none
COc1cc(C(C[N+](=O)[O-])c2c(C)cc3ccccn23)ccc1O (stereo not given)	SW480 rerep inconclusive, MCF10A rerep inconclusive
Cc1ccc(S(=O)(=O)Nc2c(C)n(C)n(-c3ccccc3)c2=O)cc1C(=O)NCc1ccco1	none (no result: ELG1 repair inh, AT treatment, ELG1 genotoxic, p53 reactivator)
COc1ccc(S(=O)(=O)N2CCOCC2)cc1NC(=O)CN1C(=O)NC2(CCCC2)C1=O	none
O=C(Nc1cccc(Cl)c1)Nc1nnc(CSCCOc2ccc(Cl)cc2)s1	ELG1 repair inh inconclusive, SW480 rerep inconclusive, MCF10A rerep 5.2µM
Cc1ccc(-n2nnc(-c3nccn3C)n2)cc1	ELG1 repair inh inconclusive, ELG1 genotoxic 1.8µM
COc1cccc(/C=N/NC(=O)C[n+]2ccccc2)c1O	ELG1 repair inh inconclusive, SW480 rerep inconclusive, MCF10A rerep inconclusive, p53 reactivator inconclusive
CCOc1ccc(NC(=O)CN(C)C(=O)C2CCCO2)cc1OCC (stereo not given)	none
CCCCCCSc1ccc(-c2nc3ccc(Cl)cn3c2NCCCC)cc1OC	MCF10A rerep inconclusive, p53 reactivator inconclusive
Cc1nnc(SCC(=O)N2c3ccccc3Sc3ccccc32)n1N	SW480 rerep 23µM, MCF10A rerep 9.2µM, p53 reactivator inconclusive
O=C(/C(N=Nc1cccc(C(F)(F)F)c1)=C(/O)c1cccs1)C(F)(F)F	MCF10A rerep 20.6µM
c1ccc(-c2nnnn2-c2ccccc2)cc1	SW480 rerep inconclusive
CC(=O)Nc1ccc(SCC(=O)NNC(=O)CN(C)S(=O)(=O)c2ccc(C)cc2)cc1	SW480 rerep 5.2µM
COC(=O)c1ccc(CN(C)S(=O)(=O)c2ccc(C)cc2)o1	none
NCCN1CCN(CC(=O)N2c3ccccc3C(=O)Nc3cccnc32)CC1	none (no result: ELG1 repair inh, AT treatment, ELG1 genotoxic, p53 reactivator)
CC1CCCC(NC(=O)CSc2ncccn2)C1C (stereo not given)	ELG1 repair inh inconclusive
O=C(Nc1ccc2c(c1)OCO2)c1ccccn1	ELG1 repair inh inconclusive, MCF10A rerep inconclusive, ELG1 genotoxic inconclusive, p53 reactivator inconclusive
O=C(N/N=C/c1ccc([N+](=O)[O-])o1)c1cc2c(ccc3ccccc32)o1	SW480 rerep inconclusive, MCF10A rerep 2.6µM
CCCNC(=S)N1CCC(C(=O)c2ccc(Cl)cc2)CC1	SW480 rerep 7.31µM (no result: p53 reactivator)
COC(=O)COc1ccc(S(=O)(=O)NCc2ccc3c(c2)OCO3)cc1C	SW480 rerep inconclusive
CCNc1c(NC(=O)C2CCC(C)CC2)c(=O)oc2ccccc12 (stereo not given)	none
Cc1cc(Nc2cnc3ccccc3n2)n(-c2ccccc2)n1	SW480 rerep inconclusive
Cc1ccc(NC(=O)c2ccccc2-c2ccc(C(F)(F)F)cc2)cc1S(=O)(=O)N1CCOCC1	ELG1 repair inh 21µM, MCF10A rerep inconclusive
COc1ccc(-n2nc3c(c2NC(=O)CCl)CSC3)cc1	ELG1 repair inh inconclusive, SW480 rerep inconclusive
COc1ccc(C(=O)Nn2c(SCC(=O)NCc3ccccc3)nc3ccccc3c2=O)cc1	ELG1 repair inh inconclusive, ELG1 genotoxic 0.082µM
COc1cc(OC)c(OC)cc1CNC(=O)c1ccc(COc2ccccc2)cc1	ELG1 repair inh 10µM
OCc1cn(Cc2ccc(O)c3ncccc23)cn1	none (no result: ELG1 repair inh, SW480 rerep, MCF10A rerep, ELG1 genotoxic, p53 reactivator)
CC(C)CC(=O)Nc1ccc(C(=O)COC(=O)C2=COCCO2)cc1	none
CCC(C)NC(=O)CSc1ccc(Cl)cc1 (stereo not given)	ELG1 repair inh inconclusive, p53 reactivator inconclusive
S=c1cn[nH]c2ccccc12	none (no result: ELG1 repair inh, AT treatment, ELG1 genotoxic, p53 reactivator)
Cc1onc(-c2ccccc2Cl)c1C(=O)NCc1nc(-c2ccc(C(F)(F)F)cc2)no1	ELG1 repair inh 15µM, SW480 rerep inconclusive, MCF10A rerep inconclusive
COc1ccc2nc(NC(=O)c3ccccc3O)sc2c1	ELG1 repair inh inconclusive, SW480 rerep inconclusive, MCF10A rerep 21µM, ELG1 genotoxic inconclusive
CCc1ccc(-c2cc(C(F)(F)F)n3nc(C(=O)Nc4c(C)nn(Cc5ccccc5Cl)c4C)cc3n2)s1	SW480 rerep 10µM, MCF10A rerep 3.3µM
CN(C1CCCCC1)S(=O)(=O)c1ccc(S(=O)(=O)N2CCN(C(=O)c3ccccc3F)CC2)cc1	ELG1 repair inh 18µM
Cc1ccc(NC(=O)c2cnccn2)cc1S(=O)(=O)N1CCCCCC1	ELG1 repair inh inconclusive
Cc1nc(NC(=O)c2cccc(-c3cc4ccccc4oc3=O)c2)ccc1Br	ELG1 repair inh inconclusive, MCF10A rerep 21µM, p53 reactivator inconclusive
COc1ccc(NC(=O)/C(C#N)=C/C=C/c2ccco2)cc1	SW480 rerep 8.2µM, MCF10A rerep 15µM
O=[N+]([O-])c1ccc(O)c2cccnc12	none
O=C1NC(=S)S/C1=C\c1cccc([N+](=O)[O-])c1	SW480 rerep inconclusive, MCF10A rerep 18.4µM (no result: ELG1 repair inh, AT treatment, ELG1 genotoxic, p53 reactivator)
CCCC1CCC(C(=O)n2nc(N)c3cc4ccc(OC)cc4nc32)CC1 (stereo not given)	ELG1 repair inh 5.8µM
CCCCNS(=O)(=O)c1ccc2nc(SCC(N)=O)[nH]c2c1	SW480 rerep inconclusive
O=C(Nc1ccc(Br)cn1)c1cccc(-c2cc3ccccc3oc2=O)c1	ELG1 repair inh inconclusive, SW480 rerep inconclusive, MCF10A rerep 18µM, ELG1 genotoxic inconclusive, p53 reactivator inconclusive
